Measured values as given in PubChem BioAssay (NCI).
The panel holds about 79,000 compounds, 15% with a hit somewhere; the sample as a whole holds those more often. A number with no mark means an inactive call. The source made the active and inactive calls. Cut-off read from the data, not from the text of the source: active = growth inhibition above about 70%; inactive = the rest.

Assays:
[1] = NCI Yeast Anticancer Drug Screen. Data for the rad50 strain (AID 155);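 note: 0% = growth of vehicle-only cultures of the same strain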; settings: S. cerevisiae rad50 strain growth inhibition, active compounds read high
Outline: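 Yeast carrying a defined DNA repair defect were exposed to test compounds, and growth was compared with vehicle-treated controls to give percent inhibition.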

[2] = NCI Yeast Anticancer Drug Screen. Data for the mec2-1 strain (AID 157); settings: S. cerevisiae mec2-1 strain, active compounds read high
Outline: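 Strain: mec2-1 (DNA repair/cell cycle alteration). Compound exposure, then growth measured; inhibition expressed relative to vehicle.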

[3] = NCI Yeast Anticancer Drug Screen. Data for the sgs1 mgt1 strain (AID 161);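 note: 0% = growth of cultures given vehicle only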; settings: S. cerevisiae sgs1 mgt1 strain, active compounds read high
Outline: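 Mutant yeast exposed to compound; growth scored against vehicle-only wells.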

[4] = NCI Yeast Anticancer Drug Screen. Data for the cln2 rad14 strain (AID 165);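 note: 0% = growth equal to vehicle treated cultures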; settings: S. cerevisiae cln2 rad14 strain, active compounds read high
Outline: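 Compounds are applied to the cln2 rad14 yeast strain, and growth is then compared with that of vehicle-treated cultures to give inhibition.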

[5] = NCI Yeast Anticancer Drug Screen. Data for the bub3 strain (AID 167); settings: S. cerevisiae bub3 mutant strain, active compounds read high
Outline: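 Compounds were applied to a genetically altered yeast strain carrying a cell-cycle control defect. Growth inhibition was scored against vehicle-treated controls.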

[6] = NCI Yeast Anticancer Drug Screen. Data for the mlh1 rad18 strain (AID 175); settings: S. cerevisiae mlh1 rad18 strain growth inhibition, active compounds read high
Outline: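 Read-out is yeast growth inhibition, calculated against vehicle-only controls. The compound was applied to a strain engineered with DNA damage repair alterations.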

[7] = at 5.0 µM (retest, dose inferred, filed as 0.5)
[8] = at 50.0 µM (retest, dose inferred, filed as 5.0)

Row | SMILES | growth inhibition [1, 7] [%] | growth inhibition [1, 8] | growth inhibition ([1]; at 50.0 µM) | growth inhibition [2, 7] [%] | growth inhibition [2, 8] | growth inhibition ([2]; at 50.0 µM) | growth inhibition [3, 7] | growth inhibition [3, 8] | growth inhibition ([3]; at 50.0 µM) | growth inhibition [4, 7] | growth inhibition [4, 8] | growth inhibition ([4]; at 50.0 µM) | growth inhibition [5, 7] | growth inhibition [5, 8] | growth inhibition ([5]; at 50.0 µM) | growth inhibition [6, 7] | growth inhibition [6, 8] | growth inhibition ([6]; at 50.0 µM)
1 | CC(=O)Nc1cc(Cl)c2c(c1)C(=O)c1ccccc1-2 | 64 | 82% (active) | 91.8% (active) | 34 | 61% | 14.6% | 43% | 77% (active) | 35.6% | 24% | 35% | -23.4% | 14% | 38% | 19.1% | 41% | 79% (active) | 33%
2 | CCCCCCCCCC1OCC(O)CO1 (configuration not stated) (tested in a mixture with another compound) | 7 | 66% | 99% (active) | 9 | 79% (active) | 96.1% (active) | 10% | 96% (active) | 98.7% (active) | 3% | 90% (active) | 86.4% (active) | 8% | 87% (active) | 89.3% (active) | 12% | 98% (active) | 99.5% (active)
3 | N#Cc1cc([N+](=O)[O-])ccc1NC(=O)/C(=N/N)C(C(=O)c1ccc(Cl)c(Cl)c1)C1OC(=O)c2ccccc21 (configuration not stated) | 23 | 23% | 91.8% (active) | 11 | 11% | 92.2% (active) | 18% | 18% | 91.2% (active) | 1% | 1% | 90.2% (active) | 11% | 11% | 92.4% (active) | 5% | 5% | 92% (active)
4 | O=C(NCCl)Nc1ccccc1 | -3 | 62% | 57.7% | 5 | 82% (active) | 62.8% | 8% | 86% (active) | 67.9% | 1% | 65% | 17.9% | 6% | 79% (active) | 67.5% | 6% | 83% (active) | 66%
5 | Cc1ccc(C2=C(C#N)C(c3ccccc3)C(C#N)=C(N)O2)cc1 (configuration not stated) | 57 | 95% (active) | 97.5% (active) | 53 | 99% (active) | 98.5% (active) | 71% (active) | 98% (active) | 97.8% (active) | 35% | 99% (active) | 98.9% (active) | 48% | 98% (active) | 97.9% (active) | 59% | 98% (active) | 98.5% (active)
6 | Cc1ccc(-[n+]2cc([O-])on2)cc1 | -11 | 15% | 27.4% | -10 | -8% | 28.9% | -6% | 0% | -5.5% | -3% | -3% | 64.2% | 10% | 2% | 15.6% | -7% | 22% | 28.4%
7 | Oc1cc(C(c2ccccc2)c2ccccc2)c2ccccc2c1O | 17 | 1% | 97.6% (active) | 26 | 8% | 98.5% (active) | 20% | 1% | 98.5% (active) | 13% | 0% | 97.7% (active) | 10% | 2% | 98.2% (active) | 34% | 1% | 97.8% (active)
8 | NC(=O)NCCCCC1NC(=S)N(c2ccccc2)C1=O (configuration not stated) | -5 | -4% | -3.85% | -8 | -16% | -3.45% | -7% | 47% | 29.8% | -3% | -3% | -4.9% | -9% | -7% | 5.05% | -9% | -8% | -12.3%
9 | Cn1c(=O)c2c(O)c(-c3ccccc3)c(=O)n3c4ccccc4n(c1=O)c23 | 19 | 48% | 51.3% | 21 | 51% | 27.6% | 28% | 68% | 64.5% | 7% | 34% | 19.7% | 10% | 30% | 25.9% | 18% | 59% | 50.1%
10 | CCOC(=O)N1c2ccc3ccccc3c2C=CC1C#N (configuration not stated) | 0 | 6% | 96.5% (active) | -12 | -5% | 97.3% (active) | -1% | 14% | 96.6% (active) | -11% | 7% | 95.5% (active) | -18% | -20% | 86.3% (active) | -2% | -6% | 94.7% (active)
11 | CC(=O)OC1COC(n2ccc3cc(Br)c([N+](=O)[O-])cc32)C(OC(C)=O)C1OC(C)=O (configuration not stated) | -16 | 2% | 69.7% | -5 | 8% | 4.55% | -25% | 47% | 78% (active) | -45% | 3% | 5.45% | -23% | 71% (active) | 83.5% (active) | -27% | 36% | 47.9%
12 | COc1cccc(C2c3cc4c(cc3OC(NNc3ccccc3)C2C)OCO4)c1OC (configuration not stated) | 14 | 94% (active) | 73.2% (active) | 3 | 94% (active) | 44.7% | 9% | 86% (active) | 44% | 11% | 90% (active) | 27.1% | 4% | 94% (active) | 34.2% | 24% | 93% (active) | 56.4%
13 | CC(=O)c1ccc2c(c1)CC1(C2)Cc2cc3c(c(C(=O)O)c2C1)CCC3 (configuration not stated) | 0 | 95% (active) | 90.3% (active) | 10 | 95% (active) | 90.1% (active) | 34% | 99% (active) | 94.5% (active) | -3% | 95% (active) | 95% (active) | 1% | 95% (active) | 85.8% (active) | 15% | 97% (active) | 88.6% (active)
14 | N#CC1CCCC(Cc2ccccc2)(c2ccccc2)C1=O (configuration not stated) | -4 | 93% (active) | 98.8% (active) | -3 | 95% (active) | 98.1% (active) | -2% | 95% (active) | 98.3% (active) | -1% | 70% (active) | 95% (active) | 10% | 96% (active) | 98.7% (active) | -6% | 96% (active) | 97.6% (active)
15 | O=C1C2=C(CCCC2)C(=O)C(Cl)C1Cl (configuration not stated) | 36 | 98% (active) | 97.8% (active) | 32 | 99% (active) | 99.3% (active) | 24% | 99% (active) | 99.5% (active) | 9% | 99% (active) | 99.1% (active) | 56% | 99% (active) | 99.5% (active) | 62% | 99% (active) | 99.5% (active)
16 | Cc1cc(N)c2cc(OCCOc3ccc4nc(C)cc(N)c4c3)ccc2n1 | 68 | 91% (active) | 97.5% (active) | 69 | 94% (active) | 95.2% (active) | 77% (active) | 93% (active) | 92.5% (active) | 71% (active) | 92% (active) | 84.7% (active) | 79% (active) | 95% (active) | 93.7% (active) | 91% (active) | 94% (active) | 95.2% (active)
17 | O=c1nc(-c2ccccc2)cc(-c2ccccc2O)[nH]1 | -11 | 93% (active) | 44.1% | -1 | 25% | 16.3% | -1% | 40% | 30.4% | 19% | 61% | 33.8% | 0% | 87% (active) | 16.9% | 1% | 68% | 33.5%
18 | C/C(=N/NC(=O)Nc1ccc(N=Nc2ccccc2)cc1)c1ccccn1 | -15 | -12% | 15.2% | -7 | -5% | -10.9% | 0% | 19% | 24.8% | 33% | -16% | -4.4% | 3% | 43% | 16.4% | -9% | 15% | 28.1%
19 | COc1ccc(NNC(=O)c2ccccc2)cc1 | 29 | 97% (active) | 96.3% (active) | 9 | 95% (active) | 97.5% (active) | 13% | 98% (active) | 96.3% (active) | 3% | 97% (active) | 96.8% (active) | -9% | 98% (active) | 98.2% (active) | 13% | 98% (active) | 97.7% (active)
